Measurements from PubChem BioAssay (NCI).
About 83,000 compounds went through this panel and 20% of them were active in at least one assay; those are over-represented in the sample as a whole.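 Plates (96-well) were seeded with cells, treated with compound at one concentration, and incubated for 48 hours before percent growth was determined.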 Values without a mark were called inactive. Calls of active or inactive are those of the source. How the source made its calls: active means growth percent below 10; inactive means the rest.

Each compound was assayed on HS 578T breast (assay: NCI-60 one-dose screen, 48 h (100 = growth as untreated, 0 = no growth, -100 = all killed)). Conditions: 10 µM unless noted.
In the case of `O=C1Nc2ccccc2/C1=C\c1cccc(/C=C2/C(=O)Nc3ccccc32)n1`, the growth is reported as -39.2% (active).
`COc1ccc(/C=N/NC(=O)c2cccc3cc[nH]c23)cc1O` showed a growth of 15.2%.
`CCN1C(=O)N(CC)C2C1NN=c1s/c(=C3\C(=O)Nc4ccccc43)c(=O)n12` (centres undefined) showed a growth of 13.2%.
Compound `CC(C)(O)C1CCCN1C(=O)c1ccccc1I` (centres undefined) has a growth of 85.7%.
With `O=C1NC(=S)NC(=O)C1=Cc1cccc(C=C2C(=O)NC(=S)NC2=O)c1` the growth was 103%.
`Cn1c2c(Cl)c(Cl)ccc2c2cc(N)[nH]c(=O)c21` gave a growth of 51.5%.
`COc1ccc(-c2cnnc3c(-c4cccc(C(F)(F)F)c4)cnn23)cc1` was tested, and the growth was 20.1%.
`O=C1Nc2c(ccc(Cl)c2Cl)/C1=C/c1ccc([N+](=O)[O-])cc1` showed a growth of 100%.
Compound `COc1ccc(-c2nc(SCC(C)C)nc(N/N=C(/C)c3ccc(OC)c(OC)c3)c2C#N)cc1` has a growth of 76%.
`NS(=O)(=O)c1cccc(NC(=O)C(=O)C2C(=O)Nc3ccccc32)c1` (centres undefined) was tested, and the growth was 101%.
In the case of `O=S(=O)(c1cccc(NC2=Nc3cccc4cccc2c34)c1)N1CCCC1`, the growth is reported as 76.8%.
For `CCOC(=O)c1c(SC)nn(-c2cc(=O)[nH]c3ccc(Br)cc23)c1N`, the growth was 91.8%.
In the case of `CC(=O)c1c[nH]c2ccc(-c3ccnc(Nc4ccc(NC(=O)C5CCCC5)c(CN5CCOCC5)c4)n3)cc12`, the growth is reported as -27.7% (active).
In the case of `COc1ccc(/C=C(/c2ccccc2)[N+](=O)[O-])cc1`, the growth is reported as 14.4%.
With `O=C1Nc2c(ccc(Cl)c2Cl)/C1=C/c1ccccn1` the growth was 63.9%.
`CCN(CCNc1cc(OC)cc2cccnc12)CCc1ccccc1` was tested, and the growth was 85.6%.
Work on `COc1cc2nc(-c3ccc(C#N)cc3)[nH]c(=O)c2cc1OC` yielded a growth of 106%.
Work on `CCCOc1nc(SCCC)nc2c1cnn2-c1ccccc1` yielded a growth of 126%.
In the case of `O=S(=O)(c1ccccc1)N1CCCc2ccccc21`, the growth is reported as 93.2%.
`O=C(Nc1ccc(Cl)cc1)Nc1ccc(Cl)c(Cl)c1` was tested, and the growth was 33%.
Work on `COc1cc(NCC(O)CN(CC(C)C)C2CCCC2)c2ncccc2c1` (centres undefined) yielded a growth of 73.3%.
`COc1ccc(Nn2c(SCC(=O)Nc3nc(-c4ccc(Cl)cc4)cs3)nc(C)c2C)cc1` showed a growth of 86.1%.
With `COc1cccc2c1C(=O)c1c(O)c3c(c(O)c1C2=O)C[C@@](O)(C(=O)CO)C[C@@H]3O[C@H]1C[C@H](N)[C@@H](O)[C@H](C)O1` the growth was -18.2% (active).
Compound `Clc1ccc(N2N=C(c3cccc(Nc4ccncc4)c3)CC2c2ccc3c(c2)OCO3)cc1` (centres undefined) has a growth of 68.9%.
`O=C(N/N=C/c1ccncc1)c1ccccc1Nc1cccc(C(F)(F)F)c1` showed a growth of 103%.
For `COc1ccc(Cc2nc3cc(OC)c(OC)cc3c(=O)[nH]2)cc1`, the growth was 77.5%.
Compound `COc1ccc(-c2c[nH]c(C(=O)O)c2-c2cc(OC)c3c(c2OC)OCO3)cc1` has a growth of 99.9%.
Work on `Clc1ccc(N2N=C(c3cccc(Nc4ccncc4)c3)CC2c2ccccc2)cc1` (centres undefined) yielded a growth of 72.7%.
In the case of `COc1ccc(Cn2nc(-c3cc(OC)c(OC)c(OC)c3)c3c2CCc2cnoc2-3)cc1OC`, the growth is reported as 72.5%.
`COc1cc2nnn3c4ncccc4c(N=O)c3c2cc1OC` showed a growth of 116%.
In the case of `Clc1nc(Cl)c2ncn(CC3(Cn4cnc5c(Cl)nc(Cl)nc54)COC3)c2n1`, the growth is reported as -43.8% (active).
For `C(=N\Nc1ncc(-c2cc3cc4c(cc3o2)OCO4)s1)/c1c[nH]c2ccccc12`, the growth was -6.98% (active).
`COc1cc(/C=C/C(=O)c2c(C)oc3nc[nH]c(=O)c23)ccc1O` gave a growth of 93%.
In the case of `CCc1nc(C)cn1C(=O)OCc1nc2nc(Cl)nc(N3CCOCC3)c2[nH]1`, the growth is reported as -6.6% (active).
For `O=C(Nc1ccccc1)Oc1ccccc1-c1ccccc1`, the growth was 93.3%.
In the case of `COc1ccc(C(O)c2cc3c(N)c(C(=O)Nc4ccccc4)sc3nc2C)cc1` (centres undefined), the growth is reported as 3.96% (active).
Compound `CCC(C)N(CCNc1cc(OC)cc2cccnc12)CCC(C)C` (centres undefined) has a growth of 82.9%.

Each compound was assayed on NCI/ADR-RES ovarian in the same assay as above. Conditions: 10 µM unless noted.
In the case of `O=C1Nc2ccccc2/C1=C\c1cccc(/C=C2/C(=O)Nc3ccccc32)n1`, the growth is reported as 16.1%.
For `COc1ccc(/C=N/NC(=O)c2cccc3cc[nH]c23)cc1O`, the growth was -7.64% (active).
`CCN1C(=O)N(CC)C2C1NN=c1s/c(=C3\C(=O)Nc4ccccc43)c(=O)n12` (centres undefined) gave a growth of 42%.
`CC(C)(O)C1CCCN1C(=O)c1ccccc1I` (centres undefined) was tested, and the growth was 87.8%.
Work on `O=C1NC(=S)NC(=O)C1=Cc1cccc(C=C2C(=O)NC(=S)NC2=O)c1` yielded a growth of 102%.
For `Cn1c2c(Cl)c(Cl)ccc2c2cc(N)[nH]c(=O)c21`, the growth was 74.6%.
Work on `COc1ccc(-c2cnnc3c(-c4cccc(C(F)(F)F)c4)cnn23)cc1` yielded a growth of 60.5%.
With `O=C1Nc2c(ccc(Cl)c2Cl)/C1=C/c1ccc([N+](=O)[O-])cc1` the growth was 93.9%.
`COc1ccc(-c2nc(SCC(C)C)nc(N/N=C(/C)c3ccc(OC)c(OC)c3)c2C#N)cc1` showed a growth of 90.2%.
Compound `NS(=O)(=O)c1cccc(NC(=O)C(=O)C2C(=O)Nc3ccccc32)c1` (centres undefined) has a growth of 97.5%.
For `O=S(=O)(c1cccc(NC2=Nc3cccc4cccc2c34)c1)N1CCCC1`, the growth was 66%.
In the case of `CCOC(=O)c1c(SC)nn(-c2cc(=O)[nH]c3ccc(Br)cc23)c1N`, the growth is reported as 100%.
In the case of `CC(=O)c1c[nH]c2ccc(-c3ccnc(Nc4ccc(NC(=O)C5CCCC5)c(CN5CCOCC5)c4)n3)cc12`, the growth is reported as -4.77% (active).
Compound `O=C1Nc2c(ccc(Cl)c2Cl)/C1=C/c1ccccn1` has a growth of 82.5%.
`CCN(CCNc1cc(OC)cc2cccnc12)CCc1ccccc1` was tested, and the growth was 81.1%.
`COc1cc2nc(-c3ccc(C#N)cc3)[nH]c(=O)c2cc1OC` showed a growth of 98.7%.
`CCCOc1nc(SCCC)nc2c1cnn2-c1ccccc1` gave a growth of 96%.
Work on `O=S(=O)(c1ccccc1)N1CCCc2ccccc21` yielded a growth of 107%.
With `O=C(Nc1ccc(Cl)cc1)Nc1ccc(Cl)c(Cl)c1` the growth was -18.8% (active).
Compound `COc1cc(NCC(O)CN(CC(C)C)C2CCCC2)c2ncccc2c1` (centres undefined) has a growth of 89.2%.
In the case of `COc1ccc(Nn2c(SCC(=O)Nc3nc(-c4ccc(Cl)cc4)cs3)nc(C)c2C)cc1`, the growth is reported as 23.1%.
For `COc1cccc2c1C(=O)c1c(O)c3c(c(O)c1C2=O)C[C@@](O)(C(=O)CO)C[C@@H]3O[C@H]1C[C@H](N)[C@@H](O)[C@H](C)O1`, the growth was 70.5%.
For `Clc1ccc(N2N=C(c3cccc(Nc4ccncc4)c3)CC2c2ccc3c(c2)OCO3)cc1` (centres undefined), the growth was 31.2%.
`COc1ccc(Cc2nc3cc(OC)c(OC)cc3c(=O)[nH]2)cc1` showed a growth of 74.8%.
`COc1ccc(-c2c[nH]c(C(=O)O)c2-c2cc(OC)c3c(c2OC)OCO3)cc1` was tested, and the growth was 99.2%.
In the case of `Clc1ccc(N2N=C(c3cccc(Nc4ccncc4)c3)CC2c2ccccc2)cc1` (centres undefined), the growth is reported as 101%.
`COc1ccc(Cn2nc(-c3cc(OC)c(OC)c(OC)c3)c3c2CCc2cnoc2-3)cc1OC` gave a growth of 26.1%.
For `COc1ccc(-c2nn(Cc3ccccc3)c3c2-c2oncc2CC3)cc1OC`, the growth was 82.6%.
Compound `COc1cc(/C=C/C(=O)c2c(C)oc3nc[nH]c(=O)c23)ccc1O` has a growth of 101%.
`CCc1nc(C)cn1C(=O)OCc1nc2nc(Cl)nc(N3CCOCC3)c2[nH]1` was tested, and the growth was 2.83% (active).
In the case of `O=C(Nc1ccccc1)Oc1ccccc1-c1ccccc1`, the growth is reported as 99.9%.
With `CCC(C)N(CCNc1cc(OC)cc2cccnc12)CCC(C)C` (centres undefined) the growth was 85.5%.
